# From PubChem BioAssay AID652061 (Broad Institute, 2013)
# The other results are listed elsewhere or left out. Active and inactive are the calls of the source.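 Rule for the calls: active = signal increase whose fitted curve reaches an absolute level of 40 at a concentration under 10 µM; inactive = activity opposite to the expected increase, or the rest.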
# Experiment: start codon recognition fidelity modulators – S. cerevisiae, UUG firefly luciferase, cherry-pick, set 2, dose response (AID 652061);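 note: 0% = median DMSO signal and 100% = twice the DMSO signal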
# Conditions: max activity: measured here: max activity, test 2, at 38 µM, test 2, stronger effect = higher value unless noted
Compound,max activity,outcome
c1ccc(-n2cccc2)c(N2CCCCC2)c1,"8.5% [measured here: max activity, test 2, at 0.05 µM, test 2, stronger effect = higher value]",inactive
CN1CCN(C(=O)/C(=C\c2cccs2)NC(=O)c2cccs2)CC1,13.1%,inactive
O=C(C1CCC1)N1C[C@H]2[C@@H](c3ccccc31)[C@@H](CO)N2C(=O)c1ccccc1F,"6.68% [at 0.035 µM, test 1, stronger effect = higher value] (inactive)",
